Each structure is given as a SMILES string. Screen size: about 2,100 compounds; about 760 (36%) were called active. These entries were drawn from the full list. Values without a mark were called inactive.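 Rule for the calls: active = thallium-flux fluorescence traces judged by eye to show enhanced or reduced glutamate response, manual score 1 or -1, so both directions (some results past the limit were not filed as active); inactive = the rest, including fluorescent or raised-baseline compounds.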

A short description of the assay: non-GIRK thallium flux modulation in mGlu8 cells, confirmation, counter-screen for GIRK activator project, cell-based, HEK-293 rmGlu8, no GIRK (AID 623868).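 Note: extra codes mark interference with 3 for fluorescent and 4 for baseline rise.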 The following applies: thallium flux fluorescence, at 10 µM, actives lie on both sides, codes: 1 enhancer, -1 blocker, 0 none, thallium stimulus containing EC20 glutamate. On the technique in general: Counterscreens check selectivity or assay interference.
As to `O=C(C1CCCN(Cc2cccs2)C1)N1CCCCCC1` (stereo unspecified), the manual score was 0. The same measure for `Cc1cs/c(=N\N=C\c2cccc([N+](=O)[O-])c2)n1Cc1ccco1`: 0; for `O=C(O)CN=C(NS(=O)(=O)c1ccccc1)c1ccccc1`: 0; for `O=c1c2c(nc3c(-c4ccccc4)c[nH]n13)CCCC2`: 1 (active). The same measure for `O=C(COC(=O)c1cccc(N2C(=O)c3ccccc3C2=O)c1)Nc1ccccc1`: 0; for `COc1ccc(C(=O)NC(=S)NC(C)C)cc1Br`: 0.5. The same measure for `Cc1ccc(N2CC(C(=O)Oc3cccc(N4C(=O)CCC4=O)c3)CC2=O)cc1` (stereo unspecified): 0. Consider `O=[N+]([O-])c1ccc(/C=N/NC(=S)Nc2ccccc2F)o1`, for which the manual score was 1 (active). The same measure for `Cc1ccc(NC(=S)N/N=C/c2c(Cl)cccc2Cl)c(C)c1`: 1 (active). The same measure for `O=C(NCCCCNC(=O)c1cccnc1)c1cccnc1`: 0; for `CCCOc1cccc(C(=O)NC(=S)Nc2cccc(C(F)(F)F)c2)c1`: 1 (active); for `Cc1ccc(C)n1-c1ccc(-c2nnco2)cc1`: 0. With `CCN(CC)C(=O)COc1ccc2oc(C)c(C(=O)OC)c2c1` the figure was 0; with `CCOC(=O)c1sc2ncnc(NCc3ccco3)c2c1C`, 1 (active). In the case of `Cc1ccc2nc(-c3ccc(O)cc3)c(Nc3ccc4c(c3)OCCO4)n2c1`, the manual score is -1 (active). The same measure for `CCCCc1ccc(NC(=S)Nc2ccc(Cl)c(S(=O)(=O)N(C)C)c2)cc1`: 0. Take `Cc1ccc(C)c2[nH]c(=O)c(CN(CCN3CCCC3)C(=O)Nc3ccc(F)cc3)cc12`: the manual score is 0. The same measure for `COC(=O)C1=NN(C(=O)c2ccc(Cl)cc2)C(O)(c2ccccc2)C1` (stereo unspecified): 1 (active); for `Cc1ccc2c(Cl)cc(Cl)c(OCC(=O)NCc3ccco3)c2n1`: 1 (active). The same measure for `O=S(=O)(c1ccccc1)N1CCN(C(=S)Nc2ccc(F)cc2)CC1`: 0; for `Cc1ccccc1C(=O)Nc1ccc2nc3n(c(=O)c2c1)CCC3`: 0; for `Cc1ccc(C)c(N=C2CCCN2Cc2ccccc2)c1C#N`: -1 (active).

With `Cc1cc(NC(=O)CSc2nc3ccsc3c(=O)n2NC(=O)c2ccccc2)no1`, the manual score was 0.

Regarding `CCOc1ccc(NC(=O)Nc2cc(C)ccc2OC)cc1`, the manual score was 0. The same measure for `COc1ccccc1Nc1ccc(Nc2ccccc2OC)nn1`: 0. With `CCCn1c(=O)c2ccccc2n2c(SCc3nc4ccccc4s3)nnc12` the figure was -1 (active); with `c1cn(CC2(Cn3ccnc3)COC2)cn1`, 0; with `Cc1ccccc1C(=O)NC(=S)NCCc1ccccc1`, 0. `S=c1[nH]nc(-c2ccc(Br)o2)n1Cc1ccccc1`: the manual score is 1 (active). The same measure for `O=C(N/N=C/c1ccccn1)c1ccc(Br)cc1`: 1 (active); for `O=C(N1CCCCC1)N1CCN(C(=O)N(c2ccccc2)c2ccccc2)CC1`: 0; for `COc1ccccc1NC(=O)c1ccc(S(=O)(=O)N2CCCC2)cc1`: 0. The same measure for `Cc1ccc(-c2nnc(SCC(=O)Nc3ccc4c(c3)OCCO4)n2N)cc1`: 0; for `Cc1nc2c(-c3ccccc3)c(C)[nH]n2c(=O)c1Cl`: 0. Take `Cc1ccc(/C=C/C(=O)c2ccccc(=O)c2O)cc1C`: the manual score was 1 (active). With `COc1cccc(NC(=O)Cn2cc3c(n2)CCCCC3)c1` the figure was 0; with `O=C(NC(=S)N1CCc2ccccc21)c1ccccc1Br`, 1 (active). Turning to `COc1ccccc1C(c1nnnn1CCc1ccccc1)N1CCCCCC1` (stereo unspecified), the manual score is 0. The same measure for `FC(F)(F)Oc1ccc(NC(=S)NCc2ccccc2)cc1`: 0; for `O=C(NCCSc1c[nH]c2ccccc12)c1ccco1`: 0. The same measure for `CCCCN(CCCC)c1nc2ccccc2nc1C(C#N)C(=O)NCCCOC` (stereo unspecified): 3; for `CCOc1ccc(-c2cc(C)n3nc(C(N)=O)cc3n2)cc1`: 0; for `C=CCn1c(N)c(C(=O)OC(C)(C)C)c2nc3ccccc3nc21`: -1 (active). On to `Cc1noc(C)c1S(=O)(=O)N1CCC(Cc2ccccc2)CC1`, for which the manual score was 0.

Consider `COc1ccccc1/C=C/C(=O)NC(=S)N(C)C1CCCCC1`, for which the manual score is 1 (active). With `CCN1CCN(c2ccc(NC(=O)CCc3c(C)nc4c(-c5ccccc5)c(C)nn4c3C)cc2)CC1` the figure was 0. The same measure for `O=C(Nc1ccccc1C(=O)N/N=C/c1ccco1)c1ccccc1`: 1 (active); for `Clc1ccc2c(c1)-c1nnc(Br)n1-c1ccccc1S2`: -1 (active); for `CCOC(=O)C1=C(C)OC(N)=C(C#N)C1c1cncc(-c2ccc(F)cc2)c1` (stereo unspecified): 0. The same measure for `CC1(C)NC(=O)N(CC(O)COc2ccc(-c3ccc(C#N)cc3)cc2)C1=O` (stereo unspecified): 0; for `CC(C)C(C)(C#N)NC(=O)CSc1ncnc2sc(-c3ccccc3)cc12` (stereo unspecified): 0.

For the compound `S=C(NCc1ccco1)N/N=C/c1ccc(Cl)cc1`, the manual score is 1 (active). With `CCN(CC)C(=O)CN(c1ccc2c(c1)OCO2)S(C)(=O)=O` the figure was 0; with `C/C(CC(O)c1ccc2ccccc2n1)=N/O` (stereo unspecified), 0; with `N[C@@H](Cc1ccccc1)c1nnc(SCc2ccccc2F)o1`, 0. The same measure for `Cc1occc1C(=O)Nc1cccc(C(F)(F)F)c1`: 0; for `CCn1c(=S)[nH]c2nc3c(cc2c1=O)CCCC3`: 1 (active); for `Cc1c(C#N)c2ncn(CC#N)c(=O)c2n1-c1ccccc1`: 0. The same measure for `NC(=O)COc1ccc(C2c3c(oc4ccccc4c3=O)C(=O)N2CC2CCCO2)cc1` (stereo unspecified): 0; for `CC(C)c1nc(=S)c2ccccc2[nH]1`: 1 (active); for `CCn1c(SCC(N)=O)nc2c(c1=O)C1(CCCC1)Cc1ccccc1-2`: 0.

Regarding `CCOC(=O)c1c(NC(=O)CSc2nnc(-c3ccncc3)n2Cc2ccco2)sc(C(C)=O)c1C`, the manual score is -1 (active).

For `O=C(CSCC(=O)N1CCCCC1)Nc1nc(-c2ccc(Cl)s2)cs1`, the manual score is 0.

Regarding `Cc1cccc(NC(=S)NNC(=O)c2csc(C(C)C)c2)c1`, the manual score was 1 (active).

Take `O=C(NNC(=O)c1sccc1-n1cccc1)c1ccc(Cl)cc1`: the manual score is 1 (active).

Regarding `Cc1ccccc1NC(=S)NNC(=O)c1csc2c1CCC(C)C2` (stereo unspecified), the manual score was 1 (active). On to `c1cc2c(cc1C1=Nn3c(nnc3C3CCCCC3)SC1)OCO2`, for which the manual score is -1 (active). The same measure for `CC(O)c1nc2ccccc2n1C1CCCCC1` (stereo unspecified): 0; for `C=CCSc1nc2sc3c(c2c(=O)n1CC)CCc1ccccc1-3`: 1 (active). The same measure for `NC(=O)c1ccc(Cc2ncc(C(F)(F)F)cc2Cl)s1`: 0; for `O=c1c2ccccc2c(C=NCc2ccccn2)c(O)n1-c1ccccc1`: 0. The same measure for `Cc1ccc(C)c(NC(=S)NNC(=O)c2cc3c(s2)CCC(C)C3)c1` (stereo unspecified): 1 (active); for `Cc1ccc(C2CC2C(=O)NNC(=S)Nc2cccc(Cl)c2)cc1` (stereo unspecified): 0.

Regarding `Cc1ccccc1C(=O)NNC(=S)NC(=O)COc1ccccc1`, the manual score is 1 (active). With `COc1cccc(/C=N/n2c(-c3cccs3)n[nH]c2=S)c1`, the manual score was 1 (active).

Turning to `CCOc1ccc(C(=O)NC(=S)N(Cc2ccccc2)Cc2ccccc2)cc1`, the manual score is 1 (active). The same measure for `Cc1ccccc1C(=O)Nc1ccccc1C(=O)N/N=C\c1ccco1`: 1 (active). Turning to `CNC(=S)N1CCN(c2ccc(OC)cc2)CC1`, the manual score is 0. Regarding `c1ccc2c(Nc3nnc(-c4ccncc4)s3)cccc2c1`, the manual score is 0. For `Oc1ccc2ccc3cccc[n+]3c2c1`, the manual score was 3.

With `CCCN(CCC)CC(O)Cn1cc(/C=C/C(=O)c2cccs2)c2ccccc21` (stereo unspecified), the manual score is 3. As to `CCOc1[nH]n(-c2ccc(Cl)cc2)c(=O)c1C=Nc1ccc(Cl)cc1`, the manual score is 0.

`CCC(C)(C)NC(=O)C(c1ccc(F)cc1)N(Cc1ccco1)C(=O)c1cnccn1` (stereo unspecified): the manual score was 0. With `O=C(CNC(=S)NC(=O)c1cccs1)c1ccccc1` the figure was 1 (active). As to `Cc1sc2ncnc(SCc3ccco3)c2c1C`, the manual score was 0. With `Cc1ccc(NC(=O)CSc2nnc(CCNC(=O)OC(C)(C)C)o2)c(C)c1` the figure was 0.

On to `N/C(=N\OC(=O)Cc1ccccc1)c1ccc(Br)cc1`, for which the manual score was 0. The same measure for `O=[n+]1c2c(n([O-])c3cc(F)c(N4CCCC4)cc31)CCC2`: 3. In the case of `N#CCSc1nc2ccc(N3CCOCC3)cc2c(=O)n1CCc1ccccc1`, the manual score was 0. With `CN(c1ccccc1)S(=O)(=O)c1ccc(NC(=S)NC(=O)c2ccccc2)cc1` the figure was 0; with `CN(C(=S)NC(=O)c1ccccc1Br)C1CCCCC1`, 1 (active).

In the case of `FC(F)(F)c1cnc(NNC(=S)Nc2ccccc2Cl)c(Cl)c1`, the manual score is 1 (active). The same measure for `CCOC(=O)C1=NNC(C(=O)c2ccc(OC)cc2)C1c1ccccc1` (stereo unspecified): 0. With `COc1ccc(C(=O)CC(=O)C(=O)NCCc2cccc(C)c2)cc1` the figure was 0.5.

For the compound `Cc1ccc(OCC(O)Cn2c(=N)n(Cc3ccccc3)c3ccccc32)cc1` (stereo unspecified), the manual score is 0. The same measure for `Cc1cccc(C(=O)NC(=S)NNC(=O)c2ccc(Cl)cc2)c1`: 1 (active); for `CCCCCCCC1CC(CSc2ncn[nH]2)OC1=O` (stereo unspecified): 0. Take `CCOC(=O)c1c(C)[nH]c2c1cc(O)c1ccccc12`: the manual score was 0. With `Cc1ccc(N=C2CCCN2Cc2ccccc2)c(C#N)c1` the figure was -1 (active); with `S=C(Nc1ccccc1Oc1ccccc1)Nc1cccc(Cl)c1Cl`, 1 (active). For `O=C(Nc1nnc(-c2cccs2)o1)c1cccc(F)c1`, the manual score is 1 (active).

For `Cc1cc(C)c(NC(=O)/C(=C/c2ccco2)c2ccccc2)c(C)c1`, the manual score was 0.

Consider `COc1ccc(NC(=S)NC(NC(=O)/C=C/c2ccccc2)C(Cl)(Cl)Cl)cc1` (stereo unspecified), for which the manual score is 0. With `O=C1c2ccccc2NC(c2ccc(-c3cccc(Cl)c3)o2)N1O` (stereo unspecified) the figure was 1 (active); with `COc1ccc(-n2nnnc2SCC(=O)N2CCOCC2)cc1`, 0. With `Cc1ccc(C2c3c(oc4ccc(Cl)cc4c3=O)C(=O)N2CCCN2CCOCC2)o1` (stereo unspecified) the figure was 1 (active); with `CC(=O)c1cccc(NC(=O)CCOc2ccccc2)c1`, 0; with `Cc1cc(C)cc(NC(=O)Cn2cc3c(n2)CCCCC3)c1`, 0. With `CCOC(=O)C(CC)n1cnc2c(nnn2-c2ccc(OC)cc2)c1=O` (stereo unspecified) the figure was -1 (active). With `CCCN(CCC)CCNC(=O)C(NS(=O)(=O)c1ccc2c(c1)CCC(=O)N2)c1ccccc1` (stereo unspecified), the manual score is 0. With `CCC1(C)OCC(Cn2c3ccccc3c3ccccc32)O1` (stereo unspecified) the figure was 0.

Source of the values: PubChem BioAssay AID623868 (Vanderbilt High Throughput Screening Facility, 2012).
